# The whole screen tested about 310,000 compounds, of which about 14,000 (4.5%) showed an effect of 50% or more. The effect is printed as a negative number. This is one part of a sample in which strong results are shown more often than they occur.
# Molecular target: human ether-à-go-go-related gene (hERG) potassium channel (human, UniProt Q12809)
# Experiment: primary screen, population patch clamp on CHO cells stably expressing hERG; higher = less effect of the substance
# 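Note: peak tail current of the secondary pulse compared with the same well before compound.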
# human ether-à-go-go-related gene (hERG) potassium channel, sequence (Q12809 whole entry, looked up): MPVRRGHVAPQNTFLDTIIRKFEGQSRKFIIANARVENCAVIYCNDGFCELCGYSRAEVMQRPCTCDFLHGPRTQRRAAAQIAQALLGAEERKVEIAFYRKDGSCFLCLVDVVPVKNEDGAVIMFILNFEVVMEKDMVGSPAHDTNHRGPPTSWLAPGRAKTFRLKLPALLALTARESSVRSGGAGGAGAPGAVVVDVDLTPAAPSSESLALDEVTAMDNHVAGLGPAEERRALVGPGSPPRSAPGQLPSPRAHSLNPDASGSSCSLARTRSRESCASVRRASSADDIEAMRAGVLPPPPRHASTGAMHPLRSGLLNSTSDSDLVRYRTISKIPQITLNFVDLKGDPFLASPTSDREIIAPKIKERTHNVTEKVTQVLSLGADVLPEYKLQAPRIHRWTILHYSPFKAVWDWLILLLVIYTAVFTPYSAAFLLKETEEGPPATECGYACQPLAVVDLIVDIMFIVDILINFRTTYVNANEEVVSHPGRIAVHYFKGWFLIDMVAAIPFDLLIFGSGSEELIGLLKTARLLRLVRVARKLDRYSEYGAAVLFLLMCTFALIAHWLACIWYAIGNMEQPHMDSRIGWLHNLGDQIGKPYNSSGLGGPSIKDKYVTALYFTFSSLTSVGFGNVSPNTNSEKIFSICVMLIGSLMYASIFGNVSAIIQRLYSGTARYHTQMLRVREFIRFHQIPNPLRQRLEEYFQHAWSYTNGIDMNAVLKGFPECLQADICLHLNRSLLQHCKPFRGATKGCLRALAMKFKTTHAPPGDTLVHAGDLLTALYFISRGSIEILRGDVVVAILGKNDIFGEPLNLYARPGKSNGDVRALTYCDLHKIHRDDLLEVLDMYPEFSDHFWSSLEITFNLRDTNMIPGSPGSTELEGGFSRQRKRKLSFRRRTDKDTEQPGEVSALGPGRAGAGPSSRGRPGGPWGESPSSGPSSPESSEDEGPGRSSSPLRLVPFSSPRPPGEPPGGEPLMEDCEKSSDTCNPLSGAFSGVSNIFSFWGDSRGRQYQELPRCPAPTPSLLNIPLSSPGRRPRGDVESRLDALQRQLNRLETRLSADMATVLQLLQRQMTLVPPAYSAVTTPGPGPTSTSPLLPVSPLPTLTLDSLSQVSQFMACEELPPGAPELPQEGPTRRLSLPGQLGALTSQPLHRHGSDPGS
row,SMILES,"hERG current change (%, negative = inhibition) at 10uM [%]"
1,COc1cc(C(=O)Nc2nc(-c3ccc(F)cc3)cs2)ccc1OCC(=O)N1CCOCC1,-53.3
2,COc1cc(CN2CCCCC2)ccc1OCc1ccccc1.O=C(O)C(=O)O,-35.1
3,CC(C)(O[C@@H]1O[C@H](CO)[C@@H](O)[C@H](O)[C@H]1O)[C@@H]1CC=C(C(=O)O)CC1,15.5
4,COc1ccccc1OCCNC(=O)c1cc(=O)[nH]c2ccccc12,-4.62
5,O=C(Cc1ccccc1)N1CCN=C1SCc1cccc([N+](=O)[O-])c1,-22.6
6,CC(=O)N1CCOc2ccc(S(=O)(=O)N3CCC(C)CC3)cc21,6.53
7,O=C(NCCCN1CCN(c2ccc(F)cc2)CC1)Nc1ccc([N+](=O)[O-])cc1,-73.9
8,COc1ccccc1C(=O)C1CCCN(C(=O)C2CCCC2)C1 (centres unmarked),-6.06
9,COc1ccccc1N1CCN(C(=O)Nc2cccc(Cl)c2)CC1,-28.2
10,Cc1ccc(/C=C/C(=O)NCC2COc3ccccc3O2)o1 (centres unmarked),-18.2
11,O=C1CC(N2CCN(C/C=C/c3ccccc3)CC2)C(=O)N1Cc1ccc(N2CCCC2=O)cc1 (centres unmarked),-46.7
12,O=C(c1ccc(CS(=O)Cc2ccc(Cl)cc2)o1)N1CCN(c2ccccc2F)CC1 (centres unmarked),-55.8
13,CC(CCc1ccccc1)NC(=S)NC1CCCCC1 (centres unmarked),12
14,CCCCn1c(Cc2ccccc2)nnc1SCC(=O)N1CCOCC1,0.754
15,Cc1ccc(C(=O)N2CCCC(c3nc4c(nnn4Cc4ccccc4)c(=O)[nH]3)C2)cc1 (centres unmarked),-62.4
16,CC1=NN(c2ccccc2)C(=O)/C1=C/c1ccc[nH]1,-7.74
17,Cc1csc(Sc2ccc([N+](=O)[O-])cc2C(=O)OCC(=O)NC2CCCC(C)C2C)n1 (centres unmarked),-26.2
18,Br.CCCCCCCCn1ccc(=N)cc1,-27
19,Cc1cc(C)c2nc(N3CCC(C(=O)NCCCN4CCCC4=O)CC3)sc2c1,-25.5
20,CCOc1ccc(Br)cc1C(=O)N/N=C/c1cccnc1,1.64
21,CCOc1ccc(Nc2c3ccccc3nc3ccccc23)cc1,-42.4
22,O=C1C2C3C=CC(C3)C2C(=O)N1c1ccc(N2CCN(c3ccccn3)CC2)c([N+](=O)[O-])c1 (centres unmarked),-18.6

row,SMILES,"hERG current change (%, negative = inhibition) at 10uM [%]"
1,OCCC1CN(Cc2cc3c(cc2Cl)OCO3)CCN1Cc1ccccc1 (centres unmarked),-45.3
2,CCOC(=O)C1(CC2CCCCO2)CCN(C(=O)Nc2ccc3c(c2)OCO3)CC1 (centres unmarked),15.9
3,CC1(C)CC(=O)C=C(Nc2ccc([N+](=O)[O-])cc2)C1,-16.6
4,CCN(C(=O)COC(=O)c1cc(-c2ccc(C)o2)nc2ccccc12)C1CCS(=O)(=O)C1 (centres unmarked),-66.7
5,COc1ccc(-c2ccc(SCC(=O)c3ccccc3)nn2)cc1OC,-15.7
6,CCOc1ncnc2c1sc1nc(C)cc(C)c12,16
7,O=C(Nc1ccc2ccccc2c1)N1CCCN(CCOc2ccccc2)CC1,-66
8,O=C(Nc1nc(COc2ccccc2)cs1)c1ccccc1F,24.9
9,COc1ccc(Cl)cc1NC(=O)CN(C)C(=O)c1cc2c(F)cccc2s1,-6.32
10,O=C(c1ccco1)N1CCN(C(=S)Nc2cccc([N+](=O)[O-])c2)CC1,-63.3
11,CN(C)S(=O)(=O)c1ccc(Cl)c(NC(=O)CN2CCCCCC2)c1,-24.6
12,CCCCc1ncc(CN2CCC(CC3CCCCO3)(C(=O)OCC)CC2)[nH]1 (centres unmarked),-45
13,CN(C)CCN(C(=O)c1cccc(Cl)c1)c1nc2c(Cl)cccc2s1.Cl,-52.6
14,Cc1cc(NC(=O)CCN2C(=O)C3C4C=CC(C4)C3C2=O)c2ccccc2n1 (centres unmarked),7.51
15,COC(=O)c1ccccc1S(=O)(=O)N1CCC(C(=O)OC(C)C(=O)NC(N)=O)CC1 (centres unmarked),29.7
16,O=C(C1=C[C@H](C2CCCCC2)C[C@H](OCc2ccc(CO)cc2)O1)N1CCN(Cc2ccc3c(c2)OCO3)CC1,-18.3
17,O=C(C1CC1)N1CCN(Cc2ccccc2)CC1,-32.1
18,CCN(CC)S(=O)(=O)c1ccc(OC)c(NC(=O)c2ccc(OC)c([N+](=O)[O-])c2)c1,-24.4
19,c1nc(NCC2(N3CCOCC3)CCCCC2)c2ccsc2n1,-73.3
20,O=C(c1ccccc1)c1cn[nH]c1-c1ccccc1O,5.65
21,Cc1ccc(-n2nnnc2SCC(=O)NCC2(N3CCCCC3)CCCCC2)c(C)c1,-284
22,CS(=O)(=O)N1CCN(c2ccc(NC(=O)COc3ccccc3)cc2)CC1,0.0465

row,SMILES,"hERG current change (%, negative = inhibition) at 10uM [%]"
1,CCN(CC)CC#CCOC(c1ccccc1)c1ccccc1.Cl,-43.3
2,S=C(Cc1ccc(Cl)cc1)N1CCOCC1,11.1
3,CC(=O)c1ccc(N2CCN(C(=O)COc3ccc(F)cc3)CC2)c(F)c1,-71.5
4,Cc1cc(=O)oc2cc(OCCc3ccccc3)ccc12,-0.326
5,Cc1cc(Nc2ccc(F)cc2C)n2ncnc2n1,-4.78
6,O=C1OCCN1C(=O)[C@H]1[C@H](c2ccc(Cl)cc2)C(c2cccc(Cl)c2)=NN1c1ccccc1,14
7,O=C(O)CN1C(=O)/C(=C\c2ccccc2OCc2ccc(Cl)cc2)SC1=S,15.3
8,COc1ccc(-c2c[n+]3c(n2-c2c(C)n(C)n(-c4ccccc4)c2=O)CCCCC3)cc1.[Br-],4.43
9,NC(=O)C(c1ccc(Cl)cc1)c1ccc(Sc2ccc(Cl)cc2)nn1 (centres unmarked),-9.96
10,O=C(NCCc1ccc(Cl)cc1)C1CCN(S(=O)(=O)c2ccc(-n3cnnn3)cc2)CC1,-69
11,COC(=O)c1[nH]c2cc(C)ccc2c1NC(=O)CN1CCN(C(=O)c2ccco2)CC1,-54.3
12,CSc1ccc(C#N)cc1NC(=O)c1ccccc1,-36.5
13,COc1ccc(N2CCN(C(=O)CCc3c[nH]c4ccccc34)CC2)cc1,-10.2
14,CCSc1nsc(SCC)c1C(N)=O,7.66
15,CCCCN(Cc1nc2ccccc2c(=O)[nH]1)C(=O)CN1C(=O)NC2(CCCCC2)C1=O,-41.9
16,CCc1cccc(C)c1NC(=O)C1C2CCC(O2)C1C(=O)O (centres unmarked),18.8
17,O=C(c1ccccc1S(=O)(=O)NCC(O)COc1ccc([N+](=O)[O-])cc1)N1CCCCC1 (centres unmarked),-56.8
18,CN(C)c1ccc(/C=N/n2c(C3CCCCC3)n[nH]c2=S)cc1,20
19,O=c1[nH]n2c(=O)c3c([nH]c2c1N=Nc1cccc(Cl)c1)CCCC3,3.75
20,Cn1c(NC(=O)C(C)(C)Oc2ccc(Cl)cc2)cc(=O)n(C)c1=O,-15
21,COc1cccc(OC)c1OCCNCCO,21.5
22,O=C(OCc1cc(Cl)ccc1OC(F)F)c1cncc(Br)c1,5.33

row,SMILES,"hERG current change (%, negative = inhibition) at 10uM [%]"
1,Cc1cc(NCCN2CCOCC2)c2ccc3ccccc3c2n1,-69.5
2,O=C(OCCN1CCN(C2=NS(=O)(=O)c3ccccc32)CC1)c1ccccc1F,-16.9
3,Clc1ccc2c(c1)C(c1ccccc1Cl)=NCc1nncn1-2,-4.37
4,Cc1ccc(-n2c(SCC(=O)Nc3cc(S(=O)(=O)N4CCOCC4)ccc3Cl)nc3ccccc3c2=O)cc1,2.71
5,O=C(CCCCl)Nc1c2c(nn1-c1ccccc1)CSC2,-0.0485
6,Nc1nc(SCc2ccc(Cl)cc2)ns1,-7
7,CCN(C(=S)Nc1cccc(C)c1)c1ccccc1,13.2
8,COCCN(CC1CCCN(C2Cc3ccccc3C2)C1)C(=O)CCC(N)=O (centres unmarked),-75.1
9,C=C(C)Cn1c(=O)c2c(nc3n2CCCN3CCc2ccccc2)n(C)c1=O,-73.3
10,CN(CCO)c1nc2c(c(=O)n(Cc3ccc(Cl)cc3)c(=O)n2C)n1C,3.79
11,O=C(CNC(=O)c1ccco1)OCc1cccc(Cl)c1,-7.25
12,CCCOc1ccc(C(=O)Nc2c[nH]c(=O)[nH]c2=O)cc1,-6.41
13,CCc1c(C)[nH]c2nc3ccccc3n2c1=O,4.86
14,O=C(c1coc(=O)c2ccccc12)N1CCN(Cc2ccccc2)CC1,-51.2
15,O=C(Nc1ccccc1N1CCCCC1)c1cccc(Cl)c1,13.5
16,Cc1ccc(-c2nc(CS(=O)CC(=O)N3CCN(c4ccc(F)cc4)CC3)c(C)o2)cc1 (centres unmarked),-42
17,CCOC(=O)c1cnc2ccc(OCC)cc2c1N1CCN(C)CC1.Cl,-47.8
18,Cc1ccc(S(=O)(=O)Nc2c(C)nn(C)c2C)cc1,-4.07
19,O=S(=O)(Cc1ccccc1)NCC1CCCN(Cc2cccc3nonc23)C1 (centres unmarked),-12.2
20,CCc1nnc(NC(=O)C2CC(=O)N(CCc3ccc(F)cc3)C2)s1 (centres unmarked),4.54
